Compounds without any hit were thinned out: in the full panel of roughly 83,000, 20% have a hit.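 Cell lines were cultured in 96-well plates, exposed to a single compound concentration, and assessed for percent growth 48 hours later.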 A number with no mark means an inactive call. Activity calls are given as the source filed them. The calls were made as follows: active = growth percent below 10; inactive = the rest.
Experiments:
Assay in all cases: NCI-60 one-dose screen, 48 h (100 = growth as untreated, 0 = no growth, -100 = all killed)
Conditions in all cases: 10 µM unless noted
[1] = system: DU-145 prostate
[2] = system: K-562 leukemia
[3] = system: MALME-3M melanoma
[4] = system: MDA-MB-231 breast
[5] = system: RXF 393 renal
[6] = system: SF-268 CNS
[7] = system: SF-295 CNS
[8] = system: SF-539 CNS
[9] = system: UACC-257 melanoma
[10] = system: M14 melanoma
[11] = system: HCT-15 colon
[12] = system: HT29 colon
[13] = system: SNB-75 CNS
[14] = system: SNB-19 CNS
[15] = system: U251 CNS
[16] = system: PC-3 prostate
[17] = system: SK-MEL-5 melanoma
[18] = system: UACC-62 melanoma
[19] = system: LOX IMVI melanoma
[20] = system: SK-MEL-28 melanoma

| SMILES | growth [1] | growth [2] | growth [3] | growth [4] | growth [5] | growth [6] | growth [7] | growth [8] | growth [9] | growth [10] | growth [11] | growth [12] | growth [13] | growth [14] | growth [15] | growth [16] | growth [17] | growth [18] | growth [19] | growth [20] |
| --- | --- | --- | --- | --- | --- | --- | --- | --- | --- | --- | --- | --- | --- | --- | --- | --- | --- | --- | --- | --- |
| O=C(/C=C/C12c3ccccc3C(c3ccccc31)C1C(=O)NC(=O)C12)c1cccs1 (stereo not given) | 13.5% | 16.8% | 75.6% | 51.6% | 28.1% | 32.9% | 52.5% | 53.9% | 45.7% | 48.2% | 26.3% | 22.6% | 17.1% | 39.2% | 15.8% | 33.6% | 54.8% | 37.2% | 28.6% | 45.8% |
| O=C(Nc1ccccc1)Nc1ccccc1CNc1nc(Nc2ccc(OCCN3CCCC3)cc2)ncc1Cl | 88% | 7.08% (active) | 71.2% | 41.9% | 33.7% | 72.5% | 73.3% | 31% | 75.3% | 61.2% | 41.4% | 13.8% | 90% | 70.6% | 38.7% | 76.1% | 57.2% | 86.1% | -68.3% (active) | 78.5% |
| CCN1C(=O)N(CC)C2C1NN=c1s/c(=C\c3ccc([N+](=O)[O-])cc3)c(=O)n12 (stereo not given) | 19.9% | 9.56% (active) | 45.7% | 18.5% | 2.89% (active) | 71.5% | 13.2% | -7.87% (active) | 31.1% | 12% | 16.3% | 5.2% (active) | 0.315% (active) | 31.6% | 20.8% | 32.6% | 27.6% | 27.7% | 36.8% | 64.1% |
| NS(=O)(=O)Oc1cccc(-c2nc3sccn3c2-c2ccccc2)c1 | 89.9% | 16.7% | 41.3% | 60.3% | 50% | 70.1% | 28.8% | 31.9% | 74.4% | 20.4% | 29% | 27% | -9.42% (active) | 51.1% | 36.3% | 72.4% | 32.3% | 36.3% | 49.5% | 60.4% |
| COC(=O)c1sc(-c2ccc(C)cc2)cc1O | 101% | 84.3% | 97.9% | 99.6% | 109% | 96.2% | 112% | 114% | 115% | 101% | 101% | 108% | 105% | 101% | 96.5% | 102% | 103% | 97.1% | 101% | 113% |
| CCOc1ccccc1NC(=O)CCC(=O)OC | 107% | 108% | 72.9% | 107% | 109% | 96.9% | 104% | 97.4% | 123% | 100% | 105% | 89.7% | 75.7% | 111% | 105% | 93.5% | 99.7% | 106% | 102% | 101% |
| C=CN(C(=O)N1CCN(c2cc3c(cc2F)c(=O)c(C(=O)O)cn3C2CC2)CC1)c1nc(-c2ccc(C)cc2)cs1 | 24.7% | 18.5% | 48.2% | 21.5% | 6.69% (active) | 26.3% | -5.02% (active) | 20.2% | 54.2% | 31.4% | 9.38% (active) | 6.66% (active) | 14.4% | 18.5% | 11.4% | 14.7% | 26.6% | 29.2% | 8.56% (active) | 42.1% |
